The nature of assay [1]: viability loss in pontine glioma line – cell-based, SU-DIPG-XVII, MIPE5.0, CellTiter-Glo, qHTS, dose response (AID 1347060; cut-off not given, nearly all actives have AC50 up to about 26 µM). The note with it: CellTiter-Glo ATP luminescence. For orientation: ATP-based viability assays read luminescence as a measure of living cells.
The nature of assay [2]: viability loss in pontine glioma line – cell-based, SU-DIPG-XIII, MIPE4.0, CellTiter-Glo, qHTS, dose response (AID 1347061; cut-off not given, nearly all actives have AC50 up to about 37 µM;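 further: cells exposed to compound for 48 hours before readout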). The note with it: CellTiter-Glo ATP luminescence.
The nature of assay [3]: viability loss in pontine glioma line – cell-based, JHH-DIPG-1, MIPE4.0, CellTiter-Glo, qHTS, dose response (AID 1347062; cut-off not given, nearly all actives have AC50 up to about 27 µM;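 on AC50: cells exposed to compound for two days before readout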). The note with it: JHH-DIPG-1 viability, CellTiter-Glo ATP luminescence.
The nature of assay [4]: viability loss in pontine glioma line – cell-based, SU-DIPG-IV, MIPE4.0, CellTiter-Glo, qHTS, dose response (AID 1347063; cut-off not given, nearly all actives have AC50 up to about 30 µM;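 further: compound exposure lasted 48 hours before the viability readout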). Conditions: CellTiter-Glo ATP luminescence.
Assay [5] is described as follows: growth inhibition of DIPG cells – cell-based, MIPE4.0 library, CellTiter-Glo luminescence, qHTS (AID 1347066; cut-off not given, nearly all actives have AC50 up to about 30 µM;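 further: cells exposed to compound for 48 hours before readout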). The note with it: SU-DIPG-VI viability, CellTiter-Glo ATP luminescence.
Assay [6] can be described thus: JHH-DIPG-1 glioma cell viability, MIPE5.0 library, CellTiter-Glo luminescence, qHTS (AID 1347067; cut-off not given, nearly all actives have AC50 up to about 26 µM;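 further: cells exposed to compound for 48 hours before readout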). Conditions: JHH-DIPG-1 glioma viability, CellTiter-Glo ATP luminescence.
A short description of assay [7]: growth inhibition of DIPG cells – cell-based, MIPE5.0 library, qHTS (AID 1347068; cut-off not given, nearly all actives have IC50 up to about 30 µM). Conditions: SU-DIPG-XXV viability.
A short description of assay [8]: GFP-Q80 aggregate reduction, neuronal-like cells, cell-based, NGF-treated PC12, GFPQ80 (AID 1614).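 Further: lower means fewer inclusions and 0 means no inclusions at all.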 Conditions: PC12 NGF-treated GFP-polyQ80 inclusion reduction.
Assay [9] addresses ATP-dependent translocase ABCB1 (Homo sapiens) (UniProt P08183). Put plainly: P-glycoprotein substrate transport blockade – cell-based (AID 377; in the data active means fluorescence slope change above about 50%). The note with it: MDR1-expressing cells, fluorescent substrate accumulation slope; stronger effect = higher value; concentration not given here.
Assay [10] in a line: compounds altering circadian rhythm period length – cell-based, LOPAC library, luminescence reporter (AID 2774).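 Further: values are relative to mean of DMSO wells on each plate.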 The note with it: circadian reporter cells, at 7 µM, actives lie on both sides.
Assay [11] deals with Hepatitis C virus NS3 helicase. Put plainly: blockers of NS3h binding to ssDNA – biochemical, fluorescence polarization, LOPAC1280 library, primary screen (AID 687035; in the data active means inhibition above about 37%). The note with it: Purified HCV NS3 helicase, Cy5-dT15 ssDNA binding fluorescence polarization; stronger effect = higher value; concentration not given here.
Assay [12] in a line: compounds altering Cy5-DNA-NS3h complex signal – biochemical, LOPAC1280, artefact control for HCV NS3 helicase inhibitor project (AID 687037). Conditions: Cy5-DNA-NS3h complex fluorescence interference counterscreen.
Assay [13] can be described thus: blockers of cellular phospholipid synthesis – cell-based, LOPAC library, screen 4, primary screen (AID 1347384). Conditions: animal cells, phospholipid biosynthesis inhibition screen; at 10 µM.
A short description of assay [14]: viability loss in pontine glioma line – cell-based, SU-DIPG-XIII, MIPE5.0, CellTiter-Glo, qHTS, dose response (AID 1347064; cut-off not given, nearly all actives have AC50 up to about 23 µM). Conditions: CellTiter-Glo ATP luminescence.
Assay [15] in a line: viability loss in pontine glioma line – cell-based, SU-DIPG-XXV, MIPE5.0, CellTiter-Glo, qHTS, dose response (AID 1347065; cut-off not given, nearly all actives have AC50 up to about 26 µM;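 further: cells exposed to compound for 48 hours before ATP readout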). The note with it: CellTiter-Glo ATP luminescence.
The subject of assay [16] is Aerobactin synthetase IucA (Klebsiella pneumoniae). Briefly: inhibition of K. pneumoniae IucA enzyme – biochemical, Tocris library, absorbance (AID 1345561).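 Further: 100% = enzyme without compound and 0% = no enzyme.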 The note with it: purified IucA enzyme assay, absorbance (OD) read-out; stronger effect = lower value;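 tested at 8 µM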.
Assay [17] in a line: growth inhibition, single agent or in combination, cell-based, chromothripsis tumors, cisplatin or BGB combos (AID 1671449; in the data active means inhibition above about 80%;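 further: cells exposed for 96 hours; 0% = vehicle DMSO and 100% = killing by high DMSO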). The note with it: LFS_MB_P medulloblastoma cells.
A short description of assay [18]: growth inhibition, single agents and combos, ICB984, cell-based, cisplatin or BGB combos, synergistic combos for chromothripsis tumors (AID 1671451).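 Further: cells exposed for 96 hours before readout; 0% = vehicle DMSO and 100% = killing by high DMSO.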 The note with it: ICB984 medulloblastoma cells, drug combinations, stronger effect = higher value.

Structures are written as SMILES. Values joined by “and” are separate entries in the source; they are usually repeats but may differ in a detail not shown here. Equal values may be shown once. Inconclusive results are not listed. Some compounds were tested as several samples or in several runs, with calls that do not always agree. Active and inactive are the calls of the source. Unless noted, how the calls were made is not given here.

ATP-dependent translocase ABCB1 (Homo sapiens), sequence (P08183 whole entry, looked up): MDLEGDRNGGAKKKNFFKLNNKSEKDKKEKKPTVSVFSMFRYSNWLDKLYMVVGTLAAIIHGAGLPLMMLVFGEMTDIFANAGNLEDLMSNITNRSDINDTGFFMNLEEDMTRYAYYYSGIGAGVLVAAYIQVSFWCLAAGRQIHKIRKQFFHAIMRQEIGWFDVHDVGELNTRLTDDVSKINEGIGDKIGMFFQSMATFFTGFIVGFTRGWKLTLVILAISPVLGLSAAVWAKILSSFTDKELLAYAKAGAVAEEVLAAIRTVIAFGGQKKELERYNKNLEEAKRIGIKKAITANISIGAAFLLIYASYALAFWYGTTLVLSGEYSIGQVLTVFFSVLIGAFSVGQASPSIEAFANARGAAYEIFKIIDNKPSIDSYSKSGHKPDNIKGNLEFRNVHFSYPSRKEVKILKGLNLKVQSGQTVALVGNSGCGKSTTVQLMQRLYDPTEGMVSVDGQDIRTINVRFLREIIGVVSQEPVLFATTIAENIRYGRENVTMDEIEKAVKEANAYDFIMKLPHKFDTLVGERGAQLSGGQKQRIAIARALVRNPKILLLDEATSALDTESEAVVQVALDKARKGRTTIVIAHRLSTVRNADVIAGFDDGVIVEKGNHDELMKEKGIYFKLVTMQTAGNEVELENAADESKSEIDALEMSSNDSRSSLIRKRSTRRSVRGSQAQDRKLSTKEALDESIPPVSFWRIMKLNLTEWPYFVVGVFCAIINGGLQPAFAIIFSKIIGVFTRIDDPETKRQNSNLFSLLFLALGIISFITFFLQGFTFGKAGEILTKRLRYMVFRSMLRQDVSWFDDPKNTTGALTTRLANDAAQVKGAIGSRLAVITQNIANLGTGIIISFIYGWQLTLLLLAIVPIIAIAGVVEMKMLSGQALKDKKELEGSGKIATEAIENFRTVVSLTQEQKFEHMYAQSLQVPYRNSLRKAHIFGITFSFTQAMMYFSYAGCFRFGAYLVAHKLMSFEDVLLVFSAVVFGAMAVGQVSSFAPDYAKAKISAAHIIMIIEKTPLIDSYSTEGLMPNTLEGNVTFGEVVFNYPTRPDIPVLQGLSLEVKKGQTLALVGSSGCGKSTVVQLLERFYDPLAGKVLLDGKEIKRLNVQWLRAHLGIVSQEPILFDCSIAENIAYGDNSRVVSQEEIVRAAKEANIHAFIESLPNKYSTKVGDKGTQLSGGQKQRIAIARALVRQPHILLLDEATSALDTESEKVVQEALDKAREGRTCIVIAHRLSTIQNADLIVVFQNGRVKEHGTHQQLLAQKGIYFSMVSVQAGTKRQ

Take `CC(C)Oc1ccc2c(=O)c(-c3ccccc3)coc2c1`: the result in assay [1], in assay [2], in assay [3], in assay [4], in assay [5] and in assay [6] was inactive. Moreover, in assay [7], the outcome was inactive.
`Cc1cccc(Nc2ccncc2S(=O)(=O)NC(=O)NC(C)C)c1`: the outcome in [2], in assay [3], in [4] and in assay [5] was inactive.
`Cc1cccc(Nc2ccccc2C(=O)O)c1C` displayed an inclusion score in assay [8] of 1.5.
`C[C@H](CCC(=O)O)[C@H]1CC[C@H]2[C@@H]3C(=O)C[C@@H]4CC(=O)CC[C@]4(C)[C@H]3CC(=O)[C@]12C`: the fluorescence slope change in assay [9] is 97.9% (active).
Regarding `CC1=C(C(=O)O)N2C(=O)[C@@H](NC(=O)[C@H](N)c3ccccc3)[C@H]2SC1`, the fluorescence slope change in assay [9] was 94.6% (active).
Turning to `C[C@]12CCC(=O)C=C1CC[C@@H]1[C@@H]2C(=O)C[C@@]2(C)[C@H]1CC[C@]2(O)C(=O)CO`, the fluorescence slope change in assay [9] was 29.4% (inactive). In addition, in assay [10], the period change is -0.215 h (inactive). The inhibition (commonly the relative decrease from the control value, in per cent) in [11] is 1% (inactive). For the same compound, in [12], the fluorescence ratio (interference) was 1 (inactive). In addition, the call in assay [13] was inactive.
On to `Cc1onc(-c2ccccc2)c1-c1ccc(S(N)(=O)=O)cc1`, for which the compound was called inactive in assay [1], in assay [14], in [15], in [6] and in assay [7].
As for `CN[C@@H]1[C@H](O)[C@H](NC)[C@H]2O[C@@]3(O)C(=O)C[C@@H](C)O[C@H]3O[C@@H]2[C@H]1O`, the fluorescence slope change in [9] was 67% (active). The same compound showed an inclusion score in assay [8] of 1.5. For the same compound, the half-maximal activity concentration (AC50) (usually the midpoint of the concentration-response curve, whichever way the signal moves) in assay [2] was 4690 nM (active); in assay [3], 1050 nM (active); in assay [4], 332 nM (active); in assay [5], 1480 nM (active).
In the case of `COc1ccc([C@@H]2Sc3ccccc3N(CCN(C)C)C(=O)[C@@H]2OC(C)=O)cc1`, the fluorescence slope change in assay [9] is 71.5% (active). Moreover, the period change in assay [10] is 0.035 h (inactive). In assay [11], the inhibition is -1% (inactive). Moreover, the fluorescence ratio (interference) in assay [12] was 1.1 (inactive). For the same compound, in assay [16], the remaining activity (usually the signal under treatment as a percentage of the control signal) was 113% (inactive). Further, the call in assay [1], in [14], in assay [15], in assay [6], in assay [7] and in assay [13] was inactive.
In the case of `CN(C)CC/C=C1\c2ccccc2COc2ccccc21`, the fluorescence slope change in assay [9] was 109% (active). Further, in [10], the period change is 0.025 h (inactive). Moreover, the inhibition in assay [11] is -5% (inactive). Moreover, the fluorescence ratio (interference) in [12] is 1 (inactive). Further, in [13], the compound was classed as inactive.
`Nc1nc2ncc(CNc3ccc(C(=O)N[C@@H](CCC(=O)O)C(=O)O)cc3)nc2c(=O)[nH]1`: the fluorescence slope change in [9] is 5.4% (inactive). This compound also displayed an inclusion score in [8] of 1.5.
Turning to `Cn1c(=O)c2[nH]cnc2n(C)c1=O`, the fluorescence slope change in assay [9] was 7.6% (inactive) and 62.3% (active). This compound registered an inclusion score in [8] of 1.5. In [10], the period change was 0.14 h (inactive). In addition, the inhibition in [11] is -2% (inactive); in assay [17] (at 0.5 µM, stronger effect = higher value) it was 15.2% (inactive) and -21.4% (inactive) and -26.2% (inactive); in assay [17] (measured here: combination with BGB IC20, at 0.005 µM), -5.83% and -14.3% and -19.1%; in assay [17] (measured here: combination with BGB IC40, at 0.005 µM), -32.6% and -34.3% and -25.4%; in [17] (measured here: combination with BGB IC40, at 0.05 µM), -28.1% and -16.1% and -10.3%; in assay [17] (measured here: combination with cisplatin, at 0.5 µM, stronger effect = higher value), 57.5% and -49.4% and -30.2%. Further, the inhibition was -12.8% and -12% and -12.6% in assay [17] (measured here: combination with cisplatin, at 5 µM, stronger effect = higher value); -1.06% and -2.94% and -4.47% in assay [18] (BGB IC20 combo, at 0.005 µM); -42.4% and 6.67% and -13.1% in assay [18] (BGB IC40 combo, at 0.005 µM); -45.5% and -37.4% and -12% in assay [18] (BGB IC40 combo, at 0.05 µM); -27.5% (inactive) and -16.4% (inactive) and -30.3% (inactive) in [18] (at 0.5 µM); -49.6% and -37.4% and -12% in [18] (cisplatin combo, at 0.05 µM). Also, the inhibition is -29.5% and -23.4% and -59.1% in assay [18] (cisplatin combo, at 0.5 µM); -24.5% and 11.4% and -42.2% in assay [18] (cisplatin combo, at 5 µM); -5.05% and -45.4% and 1.22% in assay [18] (measured here: 5 uM single agent, at 5 µM). In [12], the fluorescence ratio (interference) is 0.9 (inactive). In addition, the result in assay [1], in assay [2], in assay [3], in assay [4], in assay [14] and in assay [15] was inactive. Moreover, the outcome in assay [5], in [6], in assay [7] and in assay [13] was inactive.

Source of the values: PubChem BioAssay.
